PubChem BioAssay

Assays:
PEG-3 [1] = biological target: PEG-3 (UniProt Q6IN02); experiment: Peg3 promoter luciferase inhibitors, potency, dose response, cell-based, HeLa, CREF/GAPDH counter-screen panel (AID 624167); settings: CREF/GAPDH counter-screens; HeLa PEG-Prom luciferase reporter, overnight, run 1, dose range 1, at 100 µM (top of the series) unless noted
PEG-3 [2] = biological target: PEG-3 (UniProt Q6IN02); experiment: as above; settings: CREF/GAPDH counter-screens; HeLa PEG-Prom luciferase reporter, overnight, run 2, dose range 1, at 100 µM (top of the series) unless noted

PEG-3, sequence (Q6IN02 whole entry, looked up): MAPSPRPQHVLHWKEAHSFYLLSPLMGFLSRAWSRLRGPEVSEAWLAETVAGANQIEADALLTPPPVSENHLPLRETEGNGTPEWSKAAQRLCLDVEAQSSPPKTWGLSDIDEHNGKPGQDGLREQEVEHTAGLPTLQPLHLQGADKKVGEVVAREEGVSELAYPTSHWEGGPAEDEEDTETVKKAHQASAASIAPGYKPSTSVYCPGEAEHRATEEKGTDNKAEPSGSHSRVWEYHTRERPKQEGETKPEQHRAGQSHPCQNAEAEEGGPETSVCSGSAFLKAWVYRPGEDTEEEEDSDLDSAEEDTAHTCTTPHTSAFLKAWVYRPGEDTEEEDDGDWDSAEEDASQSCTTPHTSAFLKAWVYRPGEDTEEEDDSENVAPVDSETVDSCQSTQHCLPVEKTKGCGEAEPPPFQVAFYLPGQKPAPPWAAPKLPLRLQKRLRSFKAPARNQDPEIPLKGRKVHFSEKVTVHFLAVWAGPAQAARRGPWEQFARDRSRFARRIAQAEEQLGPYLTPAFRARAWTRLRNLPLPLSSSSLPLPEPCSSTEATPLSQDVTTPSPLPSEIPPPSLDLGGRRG

Compound | inhibition (PEG-3 [1]) | inhibition (PEG-3 [2])
O=C(CCN1C(=O)/C(=C/c2cccs2)SC1=S)N1CCCCC1 | 96.2% | 94.3%
O=C(Cn1ncc(Cl)c(Cl)c1=O)N1CCN(Cc2ccccc2)CC1 | 95.2% | 98.8%
Cc1ccc(S(=O)(=O)N(C)C)cc1NC(=O)c1cncc(Br)c1 | 82.4% | 83.7%
COc1cc(/C=C/c2ccc3cccc(O)c3n2)ccc1O | 92.4% | 99.9%
COc1ccc(C(O)(CCC(C)C)C(CN2CCOCC2)c2ccccc2)cc1 (configuration not stated) | 96.5% | 101%
CCOc1cc(CNCCCN2CCOCC2)ccc1OCC(=O)Nc1cccc2ccccc12 | 100% | 101%
O=C(Nc1ccc(S(=O)(=O)NC2=NCCCCC2)cc1)c1ccc([N+](=O)[O-])s1 | 102% | 101%
CCOC(=O)C1CCN(c2cc3c(cc2NC(=O)c2ccccc2OCC)n(C)c(=O)n3C)CC1 | 101% | 101%
Cc1ccc(NCCN(C)C)c2c(=O)c3cc(O)ccc3sc12 | 97.5% | 102%
CN(C)CCNc1ncnc2c1ncn2[C@H]1CN(Cc2ccc(-c3ccccc3)cc2)C[C@@H](CO)O1 | 100% | 101%
CN(C)c1ccc(N=Nc2nc3ccccc3n2C)cc1 | 98.1% | 98.9%
COc1ccc(-c2cc(C(=O)N3CCN(c4ncccn4)CC3)c3ccccc3n2)c(OC)c1 | 70% | 47.8%
Cc1c(C#N)c(N)nc2c3c(sc12)NC(=O)CC3c1ccc(Cl)cc1 (configuration not stated) | 98.7% | 100%
COC(=O)c1ccc(OCC2c3cc(OC)c(OC)cc3CCN2C(=O)c2ccco2)cc1 (configuration not stated) | 77.9% | 73.5%
COc1ccc(C(=O)Nc2cccc(C(=O)N/N=C/c3ccc(OC)cc3OC)c2)cc1 | 84.1% | 93.1%
CN(C)CC1CCC/C(=C\c2ccc(OC(=O)/C=C/c3ccccc3)cc2)C1=O (configuration not stated) | 97.5% | 102%
CCOc1cc(CNCCO)cc(Br)c1OCc1ccccc1Cl | 100% | 99.1%
Cc1ccc(C(=O)N(CCCN(C)C)c2nc3ccc(Cl)cc3s2)cc1C | 99.5% | 101%
COc1ccc2c(c1)[nH]c1c(=O)n(/N=C/C3C(C)C=C(C)CC3C)c(=O)[nH]c12 (configuration not stated) | -108% | -83.6%
CN(C)S(=O)(=O)c1cccc(NC(=O)CSc2nc3c(cc2C#N)C(=O)CC(C)(C)C3)c1 | 63.2% | 60.6%
CC(C)c1ccc(/C=N/Nc2ccc(C(=O)O)cc2)cc1 | 89.9% | 84%

Compound | inhibition (PEG-3 [1]) | inhibition (PEG-3 [2])
Cc1ccc(C(=O)N2CCN(c3ccc([N+](=O)[O-])c(NCc4cccnc4)c3)CC2)cc1 | 48.8% | 47.4%
CCCc1nc(SCC(=O)N2CCCc3ccccc32)c2c(=O)n(C)c(=O)n(C)c2n1 | 99.2% | 96.2%
Cc1ccc(NC(=O)Nc2ccnc(-c3cccnc3)n2)cc1 | 44.3% | 8.15%
O=C(Nc1cccc(S(=O)(=O)N2CCOCC2)c1)c1ccc2c(=O)n3c(nc2c1)CCCCC3 | 96.5% | 98%
CC(C)CC(N)c1csc(Nc2ccc(C(=O)c3ccccc3)cc2)n1 (configuration not stated) | 102% | 101%
CC(=O)Nc1cccc(-c2ccnc3c2CC(C)(C(=O)Nc2cccc(C(F)(F)F)c2)O3)c1 (configuration not stated) | 92.6% | 88.4%
COc1ccc(CNC(=O)Nc2nc(C(N)Cc3ccc(F)cc3)cs2)cc1 (configuration not stated) | 102% | 101%
CCN(CC)CCN1CCN(c2cncc(-c3ccc4ccccc4c3)n2)CC1 | 98.9% | 102%
NC(N)=N/N=C/c1cccc(Cl)c1Cl | 97.9% | 99.4%
CCOC(=O)c1cnc2c(cnn2C)c1NCCCN(C)C | 80.7% | 88.6%
O=C(Nc1ccc(CN2CCCCC2)cc1)Nc1ccc(Br)cc1Cl | 99% | 101%
COc1ccc(-n2cc(CNC3CCN(C)CC3)c(-c3cccc(F)c3)n2)cc1 | 100% | 101%
CC1CCCCN1C(=O)c1cccc(NC2=C(Cl)C(=O)N(Cc3ccccc3)C2=O)c1 (configuration not stated) | 101% | 101%
CC(C)c1ccc(NC(=O)Nc2nc(C(C)N)cs2)cc1 (configuration not stated) | 100% | 98.9%
CC(=O)c1c(NCCc2ccccc2)nc(=S)n(-c2ccccc2)c1C | 99.6% | 99%
O=C1CSC(=S)N1Cc1cccnc1 | 96.9% | 101%
O=Nc1c(O)ccc2cc(S(=O)(=O)O)ccc12 | 84.7% | 89.5%
Cc1ccc(S(=O)(=O)CCSC(=N)N)cc1 | 101% | 93.6%
CN1Cc2c(N3CCOCC3)nc3sc(C(=O)c4ccc(Br)cc4)c(N)c3c2CC1(C)C | 99% | 101%
COc1cccc(N2CCN(CC(=O)Nc3ccccc3C(=O)NCc3ccccc3)CC2)c1 | 56.8% | 70.2%
